Calls of active or inactive are those of the source. How the source made its calls: active means hit-call score of the fitted dose curve at least 0.9, where 1 is the maximum; inactive means score below 0.9.
Experiments:
[1] = ATG_E_Box_CIS: Attagene CIS-FACTORIAL HepG2 Assay for human Enhancer Box (E-box) (AID 2282936); conditions: HepG2 E-box cis-reporter transcription, actives raise or lower the signal
Summary of the method: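 Endogenous transcription factor activity was sensed in human HepG2 liver cells through transfected cis-promoter reporter units. After 24 h of dosing, total RNA was reverse-transcribed and reporter cDNA resolved by capillary electrophoresis.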

[2] = ATG_M_61_CIS: Attagene CIS-FACTORIAL HepG2 Assay for M61 Transcription Factor (Internal Marker) (AID 2282937); conditions: HepG2 Attagene CIS-FACTORIAL M61 internal marker reporter; actives raise or lower the signal
Summary of the method: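 Cells were transfected with reporter units under cis-regulatory promoters, treated with chemicals for 24 h, then lysed for RNA. Reporter transcripts were quantified by RT-PCR and capillary electrophoresis, and activity was fitted bidirectionally against DMSO.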

[3] = ATG_EGR_CIS: Attagene CIS-FACTORIAL HepG2 Assay for human Early Growth Response 1 (EGR1) (AID 2282938); conditions: HepG2 Attagene CIS-FACTORIAL EGR reporter mRNA; actives raise or lower the signal
Summary of the method: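 Endogenous TF activity in HepG2 liver cells was gauged through cis-promoter reporter constructs transiently transfected. After 24 h dosing, reporter mRNA was quantified by RT-PCR and capillary electrophoresis, and curves fitted in both directions versus DMSO.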

[4] = ATG_M_19_CIS: Attagene CIS-FACTORIAL HepG2 Assay for M19 Transcription Factor (Internal Marker) (AID 2282939); conditions: HepG2 Attagene CIS-FACTORIAL M19 internal marker reporter; actives raise or lower the signal
Summary of the method: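 Background-control endpoint from a multiplexed HepG2 reporter panel. Cells carrying cis-regulated reporter constructs are treated 24 h, then reporter transcripts are amplified, fluorescently labelled and sized by capillary electrophoresis. DMSO defines baseline.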

[5] = ATG_ERE_CIS: Attagene CIS-FACTORIAL HepG2 Assay for Estrogen Response Element (ERE) (AID 2282940); conditions: HepG2 ERE cis-reporter, Attagene RNA transcript; actives raise or lower the signal
Summary of the method: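 Cells used were human hepatoma HepG2, transfected with multiple reporter transcription units under cis-regulatory promoters. Reporter mRNA, read 24 h post-dosing via fluorescent RT-PCR products on capillary electrophoresis, was fitted bidirectionally relative to DMSO.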

[6] = ATG_Ets_CIS: Attagene CIS-FACTORIAL HepG2 Assay for human Erythroblast Transformation Specific (ETS) (AID 2282941); conditions: HepG2 ETS cis-reporter transcription, actives raise or lower the signal
Summary of the method: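 Cis-regulated reporter mRNA induction in HepG2 (transient transfection), 24 h exposure, RT-PCR plus capillary electrophoresis detection; DMSO serves as negative control and baseline.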

[7] = ATG_FoxO_CIS: Attagene CIS-FACTORIAL HepG2 Assay for human Forkhead box O (FoxO) (AID 2282943); conditions: HepG2 Attagene cis-reporter, FoxO element, mRNA; actives raise or lower the signal
Summary of the method: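 Values reflect reporter mRNA induction or loss in HepG2 cells 24 h post-dosing, fitted bidirectionally with DMSO as negative control and baseline. Detection used RT-PCR and fluorescence capillary electrophoresis.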

[8] = ATG_GATA_CIS: Attagene CIS-FACTORIAL HepG2 Assay for human GATA Binding Protein (AID 2282944); conditions: HepG2 GATA cis-element reporter, Attagene multiplex mRNA; actives raise or lower the signal
Summary of the method: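 Endogenous transcription factor activity was captured through cis-promoter-driven reporters in transfected HepG2 cells. After 24 h exposure, reporter transcripts were quantified by RT-PCR with fluorescent capillary electrophoresis, and responses fitted both directions against DMSO.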

[9] = ATG_GLI_CIS: Attagene CIS-FACTORIAL HepG2 Assay for human Zinc Finger Protein GLI1 (AID 2282945); conditions: HepG2, Attagene cis-factorial reporter mRNA, GLI element; actives raise or lower the signal
Summary of the method: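 HepG2 cells transiently transfected with cis-promoter multiplexed reporter units report endogenous transcription factor activity. After 24 h chemical exposure, reporter mRNA was quantified by RT-PCR, 6-FAM labelling, HpaI digestion and capillary electrophoresis, with bidirectional fitting against DMSO.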

[10] = biological target: Hepatocyte nuclear factor 3-beta (Homo sapiens) (UniProt Q9Y261); assay: ATG_FoxA2_CIS: Attagene CIS-FACTORIAL HepG2 Assay for human Forkhead box A2 (FOXA2) (AID 2282942); conditions: HepG2 cis-reporter transcription factor activity, 24 h; actives raise or lower the signal
Sequence of Hepatocyte nuclear factor 3-beta (Homo sapiens) (Q9Y261 whole entry, looked up): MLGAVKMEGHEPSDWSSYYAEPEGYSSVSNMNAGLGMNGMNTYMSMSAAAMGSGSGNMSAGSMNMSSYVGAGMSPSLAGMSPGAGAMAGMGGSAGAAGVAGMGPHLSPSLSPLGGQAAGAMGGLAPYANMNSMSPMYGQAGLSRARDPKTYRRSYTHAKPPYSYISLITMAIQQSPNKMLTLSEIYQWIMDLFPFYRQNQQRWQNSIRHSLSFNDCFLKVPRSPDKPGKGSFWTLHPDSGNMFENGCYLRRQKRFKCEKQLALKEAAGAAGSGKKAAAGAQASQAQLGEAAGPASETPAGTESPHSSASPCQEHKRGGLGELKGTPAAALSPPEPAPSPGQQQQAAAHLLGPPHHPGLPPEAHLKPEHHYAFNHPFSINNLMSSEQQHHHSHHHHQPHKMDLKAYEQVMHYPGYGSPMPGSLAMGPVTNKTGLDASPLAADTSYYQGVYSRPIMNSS
Summary of the method: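 Endogenous transcription factor activity was read in HepG2 cells carrying transiently transfected cis-promoter reporter units. After 24 h dosing, reporter mRNA was quantified by RT-PCR and capillary electrophoresis, and values fitted bidirectionally versus DMSO.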

Measured: AC50

O=[N+]([O-])C1(Br)COCOC1
active: [1] 61 µM
inactive: [2] | [3] | [4] | [5] | [6] | [7] | [8] | [9]

C1=CCCC1
inactive: [1] | [2] | [3] | [4] | [5] | [6] | [10] | [7] | [9]

NC(=O)NNC(N)=O
inactive: [1] | [2] | [3] | [4] | [5] | [6] | [10] | [7] | [9]

c1ccc(CCCc2ccncc2)cc1
inactive: [1] | [2] | [3] | [4] | [5] | [10] | [7] | [9]
active: [6] 155 µM

CCCCC/C=C\C/C=C\CCCCCCCC(=O)OC
active: [3] 100 µM | [9] 162 µM
inactive: [1] | [2] | [4] | [5] | [6] | [7] | [8]

O=C(Nc1ccccc1SSc1ccccc1NC(=O)c1ccccc1)c1ccccc1
inactive: [1] | [2] | [3] | [4] | [5] | [6] | [10] | [7]
active: [9] 100 µM

Cc1ccc(C(C)c2ccc(C)c(C)c2)cc1C
active: [9] 146 µM
inactive: [1] | [2] | [3] | [4] | [5] | [6] | [10] | [7]

Cc1ccc(N)c([N+](=O)[O-])c1
inactive: [1] | [2] | [3] | [4] | [5] | [6] | [7] | [8] | [9]

CCO[Si](CCCN=C=O)(OCC)OCC
inactive: [1] | [2] | [3] | [4] | [5] | [6] | [7] | [8] | [9]

CCCOC(=O)CCCCC(=O)OCCC
inactive: [1] | [2] | [3] | [4] | [5] | [6] | [10] | [7] | [9]

CCCCCCCC[N+](C)(CCCCCCCC)CCCCCCCC
inactive: [1] | [2] | [3] | [4] | [5] | [6] | [10] | [7] | [9]

O=C1CCC(=O)N1Cl
inactive: [1] | [2] | [3] | [4] | [5] | [6] | [10] | [7] | [9]

COCCCOCCCOC
inactive: [1] | [2] | [3] | [4] | [5] | [6] | [7] | [8]

C=CC(=O)OCCC(=O)O
inactive: [1] | [2] | [3] | [4] | [5] | [6] | [10] | [7] | [9]

Nc1ncn([C@@H]2O[C@H](CO)[C@@H](O)[C@H]2O)c(=O)n1
inactive: [2] | [3] | [4] | [5] | [7] | [8] | [9]
active: [1] 27.5 µM | [6] 39.5 µM

CCN(Cc1cccc(S(=O)(=O)O)c1)c1ccc(C(=C2C=CC(=[N+](CC)Cc3cccc(S(=O)(=O)[O-])c3)C=C2)c2ccccc2)cc1
inactive: [1] | [2] | [3] | [4] | [5] | [6] | [10] | [7] | [9]

CCCCCC(C)O (stereo not given)
inactive: [1] | [2] | [3] | [4] | [5] | [6] | [10] | [7] | [9]

C=CC(=O)OCC(Br)CBr (stereo not given)
active: [1] 72.9 µM | [3] 52.8 µM
inactive: [2] | [4] | [5] | [6] | [7] | [8] | [9]

C=CC(C)(C)C
inactive: [1] | [2] | [3] | [4] | [5] | [6] | [10] | [7] | [9]

CC=CC(F)(F)C(F)(F)C(F)(F)F
inactive: [1] | [2] | [3] | [4] | [5] | [6] | [10] | [7] | [9]

Cc1ccc(C(C)(C)C)cc1
inactive: [1] | [2] | [3] | [4] | [5] | [6] | [10] | [7] | [9]

Cc1cccc(OCCOc2cccc(C)c2)c1
inactive: [1] | [2] | [3] | [4] | [5] | [6] | [7] | [8]

CO[Si](OC)(OC)c1ccccc1
inactive: [1] | [2] | [3] | [4] | [5] | [6] | [10] | [7] | [9]

NNC(=O)c1cccc(C(=O)NN)c1
inactive: [1] | [2] | [3] | [4] | [5] | [6] | [7] | [8] | [9]

SCCc1cnccn1
inactive: [1] | [2] | [3] | [4] | [5] | [6] | [10] | [7] | [9]

CC(=O)OC1C2(C)CCC(C2)C1(C)C (stereo not given)
inactive: [1] | [2] | [3] | [4] | [5] | [6] | [10] | [7] | [9]

Cc1ccc(N/N=c2\c(=O)cc/c(=N/Nc3ccc(S(=O)(=O)O)cc3)c2=O)c(C)c1
active: [5] 100 µM
inactive: [1] | [2] | [3] | [4] | [6] | [10] | [7] | [9]

C=C1[C@H]2CC[C@@H]3[C@H]2C(C)(C)CCC[C@]13C
inactive: [1] | [2] | [3] | [4] | [5] | [6] | [10] | [7] | [9]

— PubChem BioAssay (EPA / NIEHS)
